# An excerpt weighted towards active compounds, which were near 12% of everything screened.
# CHX counter: affects cycloheximide protein synthesis inhibition readout, counter-screen | cell reporter, cycloheximide protein synthesis inhibition counterscreen | max response, % | 300,000 compounds, 12% hits | AID 2314; in the data active = max response mostly above about 13%, no sharp cut-off; inactive = mostly below about 14%; note: read at 38.3 µM for the half of the compounds with a filed dose; 0% is about no effect
# FMDV inh: foot and mouth disease virus antiviral activity | FMDV antiviral cell-based qHTS | Potency, µM (highest dose often 57.9 µM), without a hit: top-dose activity change, negative = inhibition, most hits filed as inhibitors | 410,000 compounds, 1.2% hits | AID 1159524; calls by dose curve; tested in HEK293T cells; note: read-out not given here; potency is the fitted concentration of half-maximal effect; % is set by controls: 0 for no effect and ±100 for the full control effect; nearly all actives have a fitted effect of over 45% in size
# Sm TGR block: inhibitors of Schistosoma mansoni thioredoxin glutathione reductase | Q962Y6 | purified TGR, DTNB reduction, TNB absorbance 405 nm | Potency, µM (series often up to 114 µM), without a hit: at the highest dose activity change, negative = inhibition, most hits filed as inhibitors | 360,000 compounds, 3% hits; active = well fitted inhibition curve with a large enough effect; inconclusive = small, poorly fitted or top-dose-only effect; inactive = no such curve, though single readings can be large or run the other way; note: potency is the fitted concentration of half-maximal effect; % is set by controls: 0 for no effect and ±100 for the full control effect; nearly all actives have a fitted effect of over 60% in size
#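 First, TGR (20 nM dispensed) and NADPH were mixed with compound. Second, a 15 min room-temperature incubation followed. Third, further NADPH and then DTNB were added to start the reaction. Finally, TNB absorbance was monitored kinetically.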
# Shiga toxin inh: blocks Shiga toxin action in Vero cells | inhibition, % at 38.7 µM | Vero cells, Shiga toxin protein synthesis inhibition reporter | 290,000 compounds, 9.2% hits | AID 2315; in the data active = inhibition mostly above about 28%, no sharp cut-off; inactive = mostly below about 43%; note: 0% is about no effect
# * = called active by the depositor; ? = inconclusive; · = no result given.
SMILES,CHX counter,FMDV inh,Sm TGR block,Shiga toxin inh
COc1ccccc1-c1ncn(Cc2cccc(-c3ccccc3)c2)c1CC(C)C,·,28µM*,·,·
Cc1cc(F)ccc1NC(=O)CN1C(=O)CCc2cc(S(=O)(=O)N3CCOCC3)ccc21,·,-13%,7%,·
Cc1cccc(/C=N/NC(=O)c2cccc(Cl)c2)n1,16*,14%,0%,46
CC(=O)NCCN=Cc1sc2ccccc2c1O,40*,17%,-18%,68*
O=C(O)C/C(=C\c1ccc2c(c1)OCO2)c1nc2ccccc2s1,32*,32%,-6%,69*
COc1ccc(C(=O)Nc2ccc3oc(-c4ccc(F)cc4Cl)nc3c2)cc1,·,?,0%,·
O=C(CCC1N=C2c3ccccc3N=C(SCc3ccc(F)cc3)N2C1=O)NC1CCCCC1 (stereo not given),·,?,6%,·
O=C(Nc1nc2ccccc2n1CCN1CCCCC1)c1ccc(Cl)cc1,10,·,-8%,36
Cc1ccsc1/C=N/Nc1nc2ccccc2s1,70*,-10%,4%,146*
COC(=O)N1C(=O)[C@@](c2ccc(OC)cc2)(C(C)C)N1C(=O)OC,16*,?,28µM*,19*
CCn1c(=O)cc(OCC(=O)N2CCCCCC2)c2ccccc21,12,-13%,0%,20
C=CCNC(=O)/C=C/c1cccs1,5,50%,11%,11
Cc1cc(NC(=O)c2cc(-c3ccco3)on2)no1,3,52%,0%,-11
CC(C)OCCCNc1ncnc2c1nc1n2CCCC1,18*,18%,3%,29
O=C(N/N=C/C=N/NC(=O)c1ccco1)c1ccco1,12,-11%,-1%,-10
Cc1ccc(C)c(CSc2nc3ncccc3[nH]2)c1,·,-8%,1%,·
CCOc1ccc(-c2ccc(SCC(=O)NCC3CCCO3)nn2)cc1 (stereo not given),37*,7%,-3%,47
Cc1cc(C(=O)NCc2ccccc2F)cs1,16*,43%,6%,34
O=S(=O)(c1cc(O)ccc1O)c1cccc2c(S(=O)(=O)c3cc(O)ccc3O)cccc12,·,13%,11µM*,·
COc1cccc(NC(=O)COc2cc(O)c3c(c2)OC(C)(C)CC3=O)c1,24*,-1%,3%,25
COc1cc(C(=O)Nc2cccc(OCc3cc(=O)n4cc(C)sc4n3)c2)cc(OC)c1OC,·,-4%,-1%,·
CCN=c1scc(C)n1/N=C/c1ccsc1,47*,55%,0%,104*
COC(=O)c1ccccc1NC(=O)Cc1noc2ccc(C)cc12,·,-15%,2%,·
COc1ccc2cc(C3C(C#N)=C(N)OC(C)=C3C(C)=O)c(Cl)nc2c1 (stereo not given),8,-14%,-3%,38
C=CCOc1c(Br)cc(CNc2ccc(NC(=O)C(C)C)c(OC)c2)cc1OCC,34*,?,-29%,10
SMILES,CHX counter,FMDV inh,Sm TGR block,Shiga toxin inh
CCO[C@@H]1OC(C(=O)NC2CC2)=C[C@H](c2c[nH]c3ccccc23)[C@H]1CCCO,11,-24%,15%,52*
C=CCc1ccc(OCCCCN2CCC(C)CC2)c(OC)c1,-1,-11%,-9%,-2
Cc1ccc(Cn2cccc(-c3nc4ccccc4s3)c2=O)cc1,43*,36%,-4%,70*
CCOc1ccc2[nH]c3c(NCCc4ccc(OC)c(OC)c4)ncnc3c2c1,1,-20%,-3%,7
COc1cc(OC)c(NC(=O)N2CCc3c(sc4c3CCCC4)C2c2ccccc2)cc1Cl (stereo not given),·,-3%,-3%,·
NCCNCCN,43*,·,·,91*
Cc1ccc(NCC(=O)N/N=C\c2ccc([N+](=O)[O-])o2)cc1,1,·,?,-5
Cc1ccc(NC(=O)C2CC3CCC2C3)c(Br)c1 (stereo not given),33*,55%,3%,83*
BrC(=C\c1ccccc1)/C=N/Nc1nc2ccccc2[nH]1,75*,6%,20µM*,104*
O=C(CSCC(=O)N1CCCc2ccccc21)Nc1nc(-c2ccccc2)cs1,18*,-18%,-9%,33
COC(=O)c1cc2oc3ccccc3c2n1CC(=O)Nc1ccc(N(C)C)cc1,·,-5%,0%,·
O=C(CC1C(=O)NCCN1Cc1ccc(Cl)c(F)c1)NCCc1cccnc1 (stereo not given),1,-13%,45µM*,25
COc1ccc(-c2ccc(SCC(=O)NC3CCCC3)nn2)cc1OC,27*,10%,6%,52*
